In the library only some 3.1% were active in any assay of this set; here they are far more common.
DRD3 antagonist = D3 dopamine receptor (human) antagonism | P35462 | D3R cells, DiscoveRx beta-arrestin luminescence, antagonist mode; active compounds read low | max response, negative = inhibition, % | hit rate 2.5% among 360,000 | AID 652054; in the data active = max response below about -50%; inconclusive = no clear call, values can overlap the other calls
Target sequence (P35462 whole entry, looked up): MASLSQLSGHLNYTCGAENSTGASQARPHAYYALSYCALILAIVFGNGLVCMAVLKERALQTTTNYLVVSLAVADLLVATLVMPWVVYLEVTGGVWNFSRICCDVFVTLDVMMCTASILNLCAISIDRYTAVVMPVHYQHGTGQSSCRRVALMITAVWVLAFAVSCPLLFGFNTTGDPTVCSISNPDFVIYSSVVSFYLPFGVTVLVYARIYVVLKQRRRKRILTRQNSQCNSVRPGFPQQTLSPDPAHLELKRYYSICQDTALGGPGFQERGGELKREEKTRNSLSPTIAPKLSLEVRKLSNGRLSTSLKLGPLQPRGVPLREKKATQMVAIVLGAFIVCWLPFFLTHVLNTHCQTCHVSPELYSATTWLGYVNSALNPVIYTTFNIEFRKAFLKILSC
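Cells expressing the human receptor were seeded at 1500 cells/well, incubated overnight at 37 degrees C in 5% CO2, then exposed to library compounds with dopamine controls for 90 minutes at 37 degrees C before luminescent detection.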
D3 ag = D3 dopamine receptor (human) agonism; hit rate 0.58% among 410,000; AID 652048; max activation, %; D3R DiscoveRx beta-arrestin cells, luminescence, 90 min; P35462; in the data active = max activation above about 30%
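Agonist mode: compounds and dopamine controls were applied to plated cells for 90 min at 37 degrees C after an overnight attachment at 1500 cells/well. Luminescent read-out followed 30 - 60 minutes at room temperature with DiscoveRx detection reagent.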
uPA surface inh = blocks generation of uPA at the cell surface | cell surface uPA generation assay, qHTS | Potency, µM (series often up to 38.3 µM), most hits filed as inhibitors | hit rate 0.31% among 330,000 | AID 540303; active = well fitted inhibition curve with a large enough effect; inconclusive = small, poorly fitted or top-dose-only effect; inactive = no such curve, though single readings can be large or run the other way; tested in mouse RAW 264.7 cells; note: nearly all actives have a fitted effect of over 55% in size
RGS4 inhibitor = human RGS4 inhibition; Transcreener GDP fluorescence polarization, RGS4-accelerated GTP hydrolysis; hit rate 0.039% among 390,000; AID 504845; P49798; Potency, µM (titrated, usually from 114 µM), usual class: inhibitors; active = well fitted inhibition curve with a large enough effect; inconclusive = small, poorly fitted or top-dose-only effect; inactive = no such curve, though single readings can be large or run the other way; note: nearly all actives have a fitted effect of over 75% in size
Target sequence (P49798 whole entry, looked up): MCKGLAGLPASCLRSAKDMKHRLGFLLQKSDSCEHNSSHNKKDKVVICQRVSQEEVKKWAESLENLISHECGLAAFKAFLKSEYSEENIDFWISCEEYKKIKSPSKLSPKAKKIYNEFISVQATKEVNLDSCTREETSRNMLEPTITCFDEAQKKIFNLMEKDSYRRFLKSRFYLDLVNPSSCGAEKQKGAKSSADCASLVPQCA
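MLSMR compounds (23 nl, pin-transferred) preincubated 10 min at room temperature with a 500nM (2x) first reagent, then RGS4 at 900nM (2x) plus Transcreener GDP mix added; fluorescence polarization (620/688 nm) read before and after 90 min at 30 °C.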
Hits are given with their value; n = inactive; u = inconclusive; x = no result shown; ! = a repeat was not active; [ ] = dose if it differs, or a comment.

SMILES	DRD3 antagonist	D3 ag	uPA surface inh	RGS4 inhibitor
CCOC(=O)c1c(NC(=O)Cn2nnc3ccccc32)sc2c1CCC(C)C2 (configuration not stated)	n	33	n	n
COc1ccc(C)cc1NC(=O)C(=O)NCCc1csc2nc(-c3ccccc3F)nn12	x	n	x	n
Cc1ccc(NC(=O)NCc2c(-n3cccc3)sc3c2CCCC3)c(Cl)c1	x	n	x	n
Cc1ccc2c(c1)N(C(=O)N1CCC(C(=O)NCCC3=CCCCC3)CC1)CC(C)O2 (configuration not stated)	x	n	x	n
O=C(CCCn1c(=O)[nH]c2ccccc2c1=O)Nc1ccc(F)cc1	n	n	n	n
CCCCn1c(N)c(N(CCOC)C(=O)Cn2c(=O)oc3ccccc32)c(=O)[nH]c1=O	n	95	n	n
O=C(c1cn(Cc2ccccc2)nc1-c1ccccc1)N1CCN(c2ccccn2)CC1	n	n	4.47µM	n
Nc1nc2c(s1)CCCCCCCCCC2	n	n	n	n
CN(C)CCO[C@@H](c1ccc(Cl)cc1)c1ccccn1	u	n	n	n
Cc1[nH]nc(-c2cccnc2)c1N=NN(C)C	-90	n	n	n
Cc1ccccc1C(=O)NCC(c1cccnc1)N1CCc2ccccc21 (configuration not stated)	x	n	x	n
Cn1c(N)c(C(=O)COC(=O)c2ccccc2C(=O)c2ccc(Cl)c([N+](=O)[O-])c2)c(=O)n(C)c1=O	-97	n	n	n
Cc1ccc(NC(=O)CN(C)C(=O)COc2cc(F)ccc2[N+](=O)[O-])cc1	-53	n	n	n
CCOC(=O)C1=CN(Cc2cccc(I)c2)S(=O)(=O)N(C)C1C (configuration not stated)	-67	n	n	n
CC(C)CC1Nc2ncnc(N3CCN(c4ccccc4)CC3)c2N(Cc2ccccc2)C1=O (configuration not stated)	-78!	n	u	n
CC(C)C1=NN2C(=N)CC(=O)N=C2S1	-63	n	n	n
COc1ccccc1CNS(=O)(=O)CCNC1CC1	n	32	n	n
CCN(CC)C(=O)c1ccc2nc(-c3ccccc3)c(-c3ccccc3)nc2c1	n	n	n	n
CCCN(CCC)CCCOC(=O)c1ccc(Cl)cc1Cl	-69.4	n	n	n
COc1ccc(-c2cc(-c3nc4ccccn4c3NCc3ccccc3)ccc2OC)cc1	n	n	5.6µM	n
CN1CCN(c2nc(Nc3ccccc3)nc(N)c2[N+](=O)[O-])CC1	-67	n	n	n
COc1cc([N+](=O)[O-])cc(/C=N/NC(=O)CSc2ccccn2)c1O	-52	n	n	n
NC(=O)CC(NC(=O)Cc1ccc(Cl)cc1)c1ccc(NC2CCN(Cc3ccccc3)CC2)c([N+](=O)[O-])c1 (configuration not stated)	n	n	n	n
COc1ccc2cc(C#N)c(N3CCN(Cc4nnnn4CCC(C)C)CC3)nc2c1	n	n	n	n[11.4 µM]
COc1cccc2c1cc1c(=O)n(CC(=O)NCc3ccco3)nc(C)n12	x	n	x	n
SMILES	DRD3 antagonist	D3 ag	uPA surface inh	RGS4 inhibitor
O=C1C(Cl)=C(N2CCN(c3ccccc3[N+](=O)[O-])CC2)C(=O)c2ccccc21	-60	n	n	u
CSCC[C@H](NC(=O)c1ccc(Cl)c(S(=O)(=O)N2CCCC2)c1)c1nc2ccccc2[nH]1	-52	n	n	n
O=C(CN1CCOCC1)Nc1cccc(Br)c1	n	n	x	n
CSCCCNC(=O)c1ccc(OC2CCN(CCc3ccccc3)CC2)cc1	-85	n	n	n
COc1ccc(CNC(=O)CSc2nnc3c(n2)[nH]c2ccc(F)cc23)cc1	n	n	n	n
O=C(CCN1CCN(Cc2ccccc2)CC1)NNC(=O)Nc1cccc([N+](=O)[O-])c1	-50.5	n	n	n
CCCn1c(C)cc(-c2csc(N)n2)c1C	n	n	n	n
c1ccc2c(OCCCCN3CCOCC3)cccc2c1	-60	n	n	n
O=C1Nc2ccc(I)cc2/C1=C/c1cc(Br)c(O)c(Br)c1	x	x	x	9.5µM
CCN(CC)CCNC(=O)c1c(C)oc2ncnc(N3CCOCC3)c12	x	n	x	n
O=C(NCCc1ccccc1)c1cnc2sc(N3CCCCCC3)nn2c1=O	x	n	x	n
CCC1C(=O)C(C)(C)C(=O)OC1c1ccc([N+](=O)[O-])cc1 (configuration not stated)	n	n	n	n
CCc1ccc2occ(CC(=O)NCc3ccccc3)c2c1	x	n	x	n
O=C(OCc1ccccc1)c1ccc(NCc2cc(O)ccc2O)cc1	-68	n	n	n
CCOC(=O)C1=CN(Cc2cccc(F)c2)S(=O)(=O)N(CC)C1c1ccc(C(F)(F)F)cc1 (configuration not stated)	-55	n	n	n
Cc1c(Cl)cccc1NC(=O)CN1C(=O)COc2ccc(S(=O)(=O)N3CCCCCC3)cc21	x	n	x	n
Cc1nc(-n2nc(C)c(Cc3ccc(Cl)cc3)c2C)sc1C(=O)N1CCC(C)CC1	x	n	x	n
COc1ccc2c(c1)cc1c(=O)n(CC(=O)NC3CC3)nc(C)n12	x	n	x	n
COc1ccc(-c2cc3nc(C)n(N)c(=O)c3s2)cc1	n	n	0.71µM	n
CSCCC(C(=O)Nc1c(C)cccc1C)N1CCN(C/C=C/c2ccccc2)CC1 (configuration not stated)	-81	n	x	x
O=C(NCCCN1CCCC1)C1CCC(=O)N1C1CCCCC1 (configuration not stated)	n	n	n	n
O=C(NCc1ccccc1Cl)c1ccc2c(c1)ncn2-c1cccc(F)c1	x	n	x	n
CCc1ccccc1N1C(=O)N(CC(=O)c2ccc(OC)cc2)c2ccccc2S1(=O)=O	x	n	x	n
CC(C)CCNC(=O)CN(Cc1ccco1)C(=O)c1snc(C(N)=O)c1N	n	n	n	n
COc1cccc(-c2cc(C(F)(F)F)nc(NCCc3ccc(OC)c(OC)c3)n2)c1	x	n	x	n
SMILES	DRD3 antagonist	D3 ag	uPA surface inh	RGS4 inhibitor
CCN(CCCNC(=O)c1ccc(Sc2ccc(Cl)cc2)c(NC(C)=O)c1)c1cccc(C)c1	x	n	x	n
Cc1ccc(NC(=S)NCc2cccn2C)cc1	n	32	x	n
Cc1ccc(CNC(C)c2ccccc2)cc1 (configuration not stated)	-54.9	n	n	n
O=C(Nc1ccc(Oc2ccc(NC(=O)c3ccco3)c(NC(=O)c3ccco3)c2)cc1)c1ccco1	-93	n	n	n
COc1ccc(-c2cnc(N)n2CC2CCCO2)cc1 (configuration not stated)	u	n	n	n
OCC1CCCN(C2CCN(Cc3nc(Cc4cccc(C(F)(F)F)c4)no3)CC2)C1 (configuration not stated)	n	30	n	n
CCCCCOC(=O)c1ccc(OC(=O)c2sc3ncn(Cc4cccc(F)c4)c(=O)c3c2C)cc1	x	n	x	n
Oc1c(Cl)cc(Cl)cc1/C=C/c1ccc2cccc(O)c2n1	n	32	n	n
COc1ccc2[nH]c(=O)c(CN(c3ccccc3OC)S(=O)(=O)c3ccccc3)cc2c1	n	n	n	n
O=C(c1ccc(F)cc1)C1CCN(CCn2c(=O)[nH]c3ccccc3c2=O)CC1	-51	n	n	n
COc1ccc(CNS(=O)(=O)c2cnc(N)nc2)cc1	x	n	x	n
O=C(Nc1ccc(Cl)c(C(F)(F)F)c1)C1CCN(S(=O)(=O)c2cccc3nonc23)CC1	x	n	x	n
